High-throughput results deposited in PubChem by The Scripps Research Institute Molecular Screening Center.
TTR transcr act: TTR transcription activators in neuroblastoma reporter cells, primary screen, cell-based, luminescence, SH-SY5Y, TTR promoter Gaussia luciferase; 100% = recombinant luciferase protein wells; activation, % at 16.7 µM; 1.3% of 92,000 active;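 active = activation above the mean of all tested compounds plus 3 SD, cut at about 9.5% in these data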;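 note: cells exposed to compounds for one day before reading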
HuH7 TTR inh: TTR promoter reporter inhibitors in hepatoma cells, counter-screen for TTR transcription activator project, cell-based, luminescence, HuH7 hepatoma | shares compounds with TTR transcr act | HuH7 TTR promoter-Gaussia luciferase reporter | inhibition, % at 16.7 µM | 4% of 1,100 active | AID 1117279, 2014;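 active = average inhibition above the solvent-only control wells' mean plus 3 SD, cut at about 15% in these data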;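 note: inhibitors lower well luminescence so higher value means more inhibition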
TTR up confirm: TTR transcription activators, retest, confirmation, cell-based, luminescence, SH-SY5Y, triplicate; shares compounds with TTR transcr act; SHSY5Y TTR promoter Gaussia luciferase; 100% = purified Lucia enzyme wells, no cells; activation, % at 16.7 µM; 1,100 tested, under 10 active; AID 1117280, 2014;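 active = mean activation above a set limit taken from the earlier primary screen, cut at about 11% in these data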
Hits are given with their value; - = inactive. Only a selection was taken, and hits are over-represented in it overall.

SMILES	TTR transcr act	others
COCc1nc2sc3c(c2c(=O)[nH]1)CCCC3	-
CCCCCCCOC(=O)C1=C(C)Nc2ncnn2C1c1cccs1 (centres undefined)	-
CCC1(C)C2(C#N)C(N)=NC(OC)(OC)C12C#N (centres undefined)	16	HuH7 TTR inh=-;TTR up confirm=-
COc1ccc(CNC(=O)CNC(=O)c2ccc(C(C)(C)C)cc2)cc1OC	13	HuH7 TTR inh=-;TTR up confirm=-
C=CC1CN2CCC1CC2C(O)c1ccnc2ccc(OC)cc12 (centres undefined)	13	HuH7 TTR inh=-;TTR up confirm=-
Cc1nn(C)cc1NC(=O)C[C@H]1CC[C@H]2[C@@H](COc3ccc(NC(=O)Nc4ccccc4)cc3C(=O)N2C)O1	-
CCc1ccc(-n2nc3ccc(NC(=O)c4ccc5c(c4)OCO5)cc3n2)cc1	13.9	HuH7 TTR inh=-;TTR up confirm=-
CCc1ccccc1NC(=O)[C@@H]1CCCN1S(=O)(=O)c1cccc2cccnc12	-
CCOC(=O)N1CCC(NC(=O)C2=CCN(S(=O)(=O)c3ccc(OC)cc3)CC2)CC1	-
CCC(=O)Nc1cnc(NC(=O)c2cccc(F)c2)cc1C	-
O=C1CN(C(=O)c2ccccn2)c2ccccc2N1	-
O=C(CC1SC(=O)NC1=O)Nc1ccc(Cl)cc1 (centres undefined)	12	HuH7 TTR inh=-;TTR up confirm=-
Cn1ccc2c(-c3ccc(C(C)(C)C)cc3)cc3c(c21)C1CCC3C1 (centres undefined)	-
Cc1ccc2c(COC(=O)C3CC(=O)N(c4ccc5c(c4)OCCO5)C3)cc(=O)oc2c1 (centres undefined)	-
COCCOC(=O)C1=C(C)Nc2ncnn2C1c1ccco1 (centres undefined)	13	HuH7 TTR inh=-;TTR up confirm=-
CC1CCCC(NC(=O)COC(=O)Cc2ccc(Cl)cc2)C1C (centres undefined)	-
Cn1c(=O)c2c(ncn2CC(O)CNc2ccc(F)cc2)n(C)c1=O (centres undefined)	15.6	HuH7 TTR inh=-;TTR up confirm=-
Cn1ccc2c(-c3ccc(C(=O)O)cc3)cc3c(c21)C1CCC3C1 (centres undefined)	12	HuH7 TTR inh=-;TTR up confirm=-
Nc1[nH]c(C(=O)c2ccccc2)c(-c2ccc(Cl)cc2Cl)c1C(=O)NCCC1=CCCCC1	-
COc1ccc(S(=O)(=O)NC(C)C(=O)Nc2ccccc2F)cc1 (centres undefined)	-
OCCN(CCO)c1cc2c3ccccc3ccc2c2ccccc12	-
COc1cc(N=Nc2ccc(C(=O)N(C)C)cc2)c(C)cc1N	-
COC(=O)c1cc(-c2cccc3ccccc23)c(=O)n2c1CCC2	-
COc1ccc(C(=O)Nc2ccc(C)cn2)c(OC)c1	-
CCCSc1nnc(NC(=O)c2ccco2)s1	-
SMILES	TTR transcr act	others
CC(C)=CCN1CCN(Cc2ccoc2)CC1CCO (centres undefined)	-
Cc1ccc(O)c(NC(=O)c2ccc3c(c2)C(=O)N(Cc2cccnc2)C3=O)c1	-
Cc1ccc(/C=N/NC(=O)Cc2cccs2)o1	-
O=C(OCC(=O)N1CCN(c2ccccc2)CC1)c1ccc(O)cc1O	15.5	HuH7 TTR inh=-;TTR up confirm=-
O=C(NCCc1nc2ccccc2n1CCOc1cc(F)ccc1F)C1CCCCC1	-
O=S(=O)(CC1NCCc2ccccc21)NCCc1ccccc1 (centres undefined)	-
CC(=O)Nc1c(-c2ccc(F)cc2)nc2ncccn12	-
O=C(CC[C@H]1O[C@@H](n2ccc(=O)[nH]c2=O)[C@H](O)[C@@H]1O)N[C@H](Cc1ccccc1)C(=O)NCc1ccc2c(c1)OCO2	-
O=C(/C=C/c1cccc([N+](=O)[O-])c1)OCC1CCCO1 (centres undefined)	-
COc1ccc(S(=O)(=O)N(C)C[C@H]2Oc3ncc(C#CC4(O)CCCC4)cc3C(=O)N([C@@H](C)CO)C[C@@H]2C)cc1	-
CCC(CC)NC(=O)O[C@H]1CC[C@@]23CCCN2C(=O)CCC[C@H]3C1	-
CCOC(=O)c1cnn2c(C)cc(-c3ccc(F)cc3)nc12	-
CC(=O)C1=CCC(c2ccc(C)o2)N(S(=O)(=O)c2ccc(C)cc2)C1 (centres undefined)	-
O=C(Cc1ccccc1)c1c[nH]c(C(=O)NCc2ccncc2)c1	-
COCCn1c(SCC(=O)Nc2cccc(S(N)(=O)=O)c2)nc2ccccc21	-
CCOC(=O)CCCC(=O)N1CCOCCOCCN(C(=O)CCCC(=O)OCC)CCOCCOCC1	-
Cc1[nH]c2ccccc2c1C(=O)CSc1nc2ncc(Cl)cc2[nH]1	-
CCOC(=O)c1nc2ccc(C)cc2c2c1C1CC(c3c(Cl)cccc31)N2C(=O)OCc1ccccc1 (centres undefined)	-
CC(=O)c1c(C)[nH]c(C(=O)Nc2ccccc2C)c1C	-
O=S(=O)(Nc1cccc2ccccc12)c1cccc2nonc12	-
O=C(NC1CCN(Cc2ccccc2)CC1)c1ccccc1OCc1ccccc1	-
COc1cc(C(=C(CC(=O)O)C(=O)O)c2ccc3c(c2)OCO3)cc(OC)c1OC	-
O=S(=O)(Nc1ccc(C(O)(C(F)(F)F)C(F)(F)F)cc1)c1cccc2ccccc12	-
COc1cc(F)c(S(=O)(=O)N2CCCN(S(=O)(=O)c3cccc(N)c3)CC2)c(F)c1	-
COc1ccc(NC(=O)C(OC(=O)CNC(=O)c2ccccc2)c2ccccc2)cc1F (centres undefined)	-
SMILES	TTR transcr act	others
CC(C)CNC(=O)OCc1cn(Cc2ccccc2C(F)(F)F)nn1	-
O=C(O)C1CCCCN1C(=O)c1cc2c(s1)CCCCC2 (centres undefined)	-
O=C(NNc1cc(N2CCOCC2)nc(N2CCOCC2)n1)c1ccc(Cl)c(Cl)c1	-
O=C(Nc1ccccc1)c1cc(C2CCCN(C(=O)C3CC3)C2)on1 (centres undefined)	10.0	HuH7 TTR inh=-;TTR up confirm=-
CCCCn1c2c(cc(C(=O)OC)c1=O)C(=O)CCC2	23.5	HuH7 TTR inh=-;TTR up confirm=-
O=C(COC(=O)C1CCN(C(=O)c2ccc(Cl)cc2)CC1)c1ccco1	-
Cc1ccc(S(=O)(=O)N2[C@@H](c3ccc(F)cc3)C(C(=O)O)=CC[C@H]2c2cccc(Cl)c2)cc1	-
CCOC(=O)C1CCCCN1C(=O)[C@@H]1CC=C[C@@H]2CCN(c3ccccc3)C(=O)[C@@H]21 (some centres undefined)	-
COC(=O)[C@]12C[C@H](CC(=O)N3CCOCC3)C(=O)N(Cc3cccc4ccccc34)C1=C[C@H](COCc1ccccc1)O[C@@H]2C	-
O=C(CNC(=O)c1[nH]cnc1C(=O)N[C@@H](Cc1ccccc1)C(=O)OCc1ccccc1)OCc1ccccc1	-
COC(=O)[C@]12CCCCC=C1N(Cc1ccc(OC)cc1)C(=O)[C@@H]2CC(=O)N1CCCCC1	-
CC(=O)CCC(=O)N1CCCC(N2CCN(c3cccc(Cl)c3)CC2)C1 (centres undefined)	-
CC(=O)Nc1cccc(C(=O)N(CCc2ccccc2)Cc2ccccc2)c1	-
COc1cccc(OC)c1NC(=O)NC(=O)c1c(OC)c(Br)cc([N+](=O)[O-])c1OC	-
O=C(Cc1ccc(Br)cc1)N1CCOCC1	-
CC(C)C(=O)Nc1cccc(-c2nc3ccccc3o2)c1	-
O=C(OCC#CCSc1nnc(-c2cccc3ccccc23)o1)c1ccncc1	-
O=S1(=O)CC(N2CCC(Cc3ccccc3)CC2)CN1CCc1ccccc1 (centres undefined)	-
CCC[C@H]1[C@@H](NC(=O)C2CCOC2)CC[C@@]23CCCN2C(=O)CCC[C@@H]13 (some centres undefined)	-
